Assay results published in PubChem BioAssay (NCATS).
Inconclusive results are not listed. The source made the active and inactive calls. The call rests on the fitted dose curve; in most records, active means well fitted inhibition curve with a large enough effect; inconclusive means small, poorly fitted or top-dose-only effect; inactive means flat fitted curve, though single readings scatter. Where a SMILES comes first, the peptide text is derived from it.

Test system: Zika virus NS2B-NS3 protease
Assay: Primary screen GU AMC qHTS for Zika virus inhibitors (AID 1347154); further: nearly all actives have a fitted effect of over 70% in size;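 on activity change, negative = inhibition: 0% = no-inhibitor control and -100% = no-enzyme control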
Conditions: Zika NS2B-NS3 unlinked protease, AMC fluorogenic substrate; series mostly up to 54.1 µM; activity change, negative = inhibition: at the top concentration
In short: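 Fluorogenic AMC-substrate cleavage by noncovalent NS2B-NS3 protease complex (25 nM, pH 8.0 Tris buffer with Tween 20) followed for 15 minutes at room temperature (~20% conversion). Percent inhibition from ex340/em450 signal change, fitted by 4-parameter Hill equation.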
Potency means the concentration at half of the fitted maximal effect.

Activity change, negative = inhibition, inactive:
NC(C(=O)O)C(CC(=O)O)c1ccc(Cl)cc1 (stereo unspecified) 1.17%, NCCn1oc(=O)[nH]c1=O 10.5%, C=C1Cc2c(Cl)cc3[nH]c4c5c3c2[C@@]2(O)[C@@H]1C[C@@H]2C(C)(C)O[C@H]5[C@@H]1CC[C@@]2(O)[C@@]35O[C@@H]3[C@@H](O)[C@@H](C(=O)O)O[C@H]5CC[C@]2(C)[C@@]41C 5.96%, CN(C)C(=O)n1nnnc1Cc1ccc(-c2ccccc2)cc1 9.98%, CNCC(=O)NCC(=O)N[C@@H](Cc1ccccc1)C(=O)N[C@@H](CC(C)C)C(=O)O (HELM PEPTIDE1{[Sar].G.F.L}$$$$V2.0) 7.91% [at 6.83 µM], CCCC1OC2CC3C4CCC5=CC(=O)C=CC5(C)C4C(O)CC3(C)C2(C(=O)CO)O1 (stereo unspecified) 1.3%, NC(CC(=O)Nc1ccc(Oc2cc(F)c(F)cc2Br)cc1)C(=O)O (stereo unspecified) -2.11%, COc1ccc(-n2[nH]c3c4c(ncc3c2=O)CCCCC4)cc1 17.3%, C[C@H](CC[C@@H]1OC1(C)C)C1CC[C@H]2[C@@H]3CC=C4C[C@@H](O)CC[C@]4(C)[C@H]3CC[C@]12C (stereo partly specified) 4.48%, CC(C)C[C@H](NC(=O)[C@H](Cc1ccccc1)NC(=O)CNC(=O)CNC(=O)[C@@H](N)Cc1ccc(O)cc1)C(=O)N[C@@H](CCCN=C(N)N)C(=O)N[C@@H](CCCN=C(N)N)C(=O)N[C@@H](CCC(N)=O)C(=O)N[C@@H](Cc1ccccc1)C(=O)N[C@@H](CCCCN)C(=O)N[C@H](C(=O)N[C@H](C(=O)N[C@H](C(=O)O)[C@@H](C)O)C(C)C)C(C)C 3.02% [at 6.83 µM]

Potency, active:
CCc1c2c(nc3ccc(OC(=O)N4CCC(N5CCCCC5)CC4)cc13)-c1cc3c(c(=O)n1C2)COC(=O)C3(O)CC (stereo unspecified) 29.9 µM
